Results published in PubChem BioAssay (NCATS).
Results filed as inconclusive are left out. Calls of active or inactive are those of the source. Calls come from the whole dose curve; as a rule, active = well fitted inhibition curve with a large enough effect; inconclusive = small, poorly fitted or top-dose-only effect; inactive = flat fitted curve, though single readings scatter.

Tests used:
Assay in all cases: qHTS profiling for inhibitors of Plasmodium falciparum proliferation (AID 504749); note: nearly all actives have a fitted effect of over 60% in size
Details in all cases: P. falciparum in erythrocytes, SYBR Green DNA, 72 h; series mostly up to 28.7 µM
3D7 = test system: 3D7
Procedure, shortened: (§1)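 Quantitative HTS: compounds pinned into medium, infected erythrocytes added (0.3% parasitemia, 2.5% hematocrit), 72 h culture at 37 C under 5% CO2. Saponin/Triton lysis with SYBR Green I, overnight RT, then fluorescence read.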

7G8 = test system: 7G8
Procedure, shortened: as §1

ATS95 = test system: ATS95
Procedure, shortened: as §1

C2A = test system: C2A
Procedure, shortened: as §1

CP237 = test system: CP237
Procedure, shortened: as §1

CP238 = test system: CP238
Procedure, shortened: as §1

CP262 = test system: CP262
Procedure, shortened: as §1

CP265 = test system: CP265
Procedure, shortened: as §1

CP266 = test system: CP266
Procedure, shortened: as §1

CP268 = test system: CP268
Procedure, shortened: as §1

CP269 = test system: CP269
Procedure, shortened: as §1

CP305 = test system: CP305
Procedure, shortened: as §1

CP325 = test system: CP325
Procedure, shortened: as §1

DIV30 = test system: DIV30
Procedure, shortened: as §1

Dd2 = test system: Dd2
Procedure, shortened: as §1

ECU = test system: ECU
Procedure, shortened: as §1

GB4 = test system: GB4
Procedure, shortened: as §1

HB3 = test system: HB3
Procedure, shortened: as §1

P93_24 = test system: P93_24
Procedure, shortened: as §1

PAD = test system: PAD
Procedure, shortened: as §1

Measured: Potency

CN1[C@H]2CC(OC(=O)[C@H](CO)c3ccccc3)C[C@H]1[C@H]1O[C@H]12 (stereo not given in full)
inactive: all assays above
